The panel holds about 83,000 compounds, 20% with a hit somewhere; the sample as a whole holds those more often.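 Each cell line was grown in a 96-well plate and treated with one concentration of compound for 48 hours. Values below 10 were considered active.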 Unmarked numbers belong to inactive results. Active and inactive are the calls of the source.

Assay in all cases: NCI-60 one-dose screen, 48 h (100 = growth as untreated, 0 = no growth, -100 = all killed)
The test system of assay [1] is NCI-H23 lung. Conditions: 10 µM unless noted.
Assay [2] concerns NCI-H226 lung. As to conditions: 10 µM unless noted.
In assay [3] the test system is NCI-H322M lung. Conditions: 10 µM unless noted.
Assay [4] deals with HOP-62 NSCLC. Conditions: 10 µM unless noted.
The test system of assay [5] is NCI-H460 lung. Conditions: 10 µM unless noted.
In assay [6] the test system is HOP-92 NSCLC. As to conditions: 10 µM unless noted.
Assay [7] concerns NCI-H522 lung. Conditions: 10 µM unless noted.
Assay [8] deals with A549/ATCC NSCLC. Conditions: 10 µM unless noted.
The test system of assay [9] is 786-0 renal. Conditions: 10 µM unless noted.
Assay [10] has as its system COLO 205 colon. Conditions: 10 µM unless noted.
In assay [11] the test system is DU-145 prostate. As to conditions: 10 µM unless noted.
For assay [12], the system named is K-562 leukemia. Conditions: 10 µM unless noted.
The test system of assay [13] is MALME-3M melanoma. As to conditions: 10 µM unless noted.
The subject of assay [14] is MDA-MB-231 breast. Conditions: 10 µM unless noted.
Assay [15] has as its system RXF 393 renal. As to conditions: 10 µM unless noted.
Assay [16] deals with SF-268 CNS. Conditions: 10 µM unless noted.
Assay [17] has as its system SF-295 CNS. Conditions: 10 µM unless noted.
Assay [18] deals with SF-539 CNS. As to conditions: 10 µM unless noted.
Assay [19] has as its system UACC-257 melanoma. As to conditions: 10 µM.
Assay [20] has as its system M14 melanoma. As to conditions: 10 µM unless noted.

As for `CN(C)C(=O)c1ccccc1-n1cnc2ccccc2c1=O`, the growth in assay [1] is 99.3%; in [2], 102%; in assay [3], 98.5%; in assay [4], 112%; in assay [5], 101%; in assay [6], 117%. Besides, the growth in assay [7] was 101%; in assay [8], 99.2%; in [9], 101%; in assay [10] it was 109%; in assay [11], 105%; in assay [12] it was 108%. Further, the growth in assay [13] is 103%; in assay [14], 100%; in assay [15], 107%; in [16] it was 94.6%; in assay [17] it was 103%; in assay [18], 95.5%. Also, the growth in assay [19] was 98.5%; in assay [20], 101%.

For `Clc1ccc(-c2csc(Nc3cccc(Nc4csc(-c5ccc(Cl)cc5)n4)c3)n2)cc1`, the growth in assay [1] is 72.3%; in [2], 74.6%; in [3], 68.9%; in assay [4], 85.3%; in [5], 79.1%; in [6] it was 75.9%. Besides, the growth in [7] is 45.6%; in assay [8], 88.5%; in assay [9], 104%; in assay [10] it was 94.2%; in assay [11] it was 86.2%; in assay [12] it was 67.1%. The growth was 98% in [13]; 64.2% in assay [14]; 94.4% in [15]; 79.3% in assay [16]; 90% in [17]; 82.8% in [18]. Moreover, the figures for the growth in assay [19] and in assay [20] were 102% and 74.7%, respectively.

For `COc1ccc(NC2=C(Cl)C(=O)C(C)=C(C)C2=O)cc1`, the growth is 83.7% in assay [1]; 99% in [2]; 100% in [3]; 95.6% in assay [4]; 97.3% in [5]; -2.54% (active) in assay [6]. The growth is 85.6% in assay [7]; 98.3% in [8]; 113% in assay [9]; 109% in assay [10]; 106% in assay [11]; 5.78% (active) in [12]. Besides, the growth in assay [13] is 99.8%; in assay [14], -15.1% (active); in assay [15], 100%; in [16], 96%; in [17], 100%; in assay [18] it was 103%. For the same molecule, the growth is 85.5% in assay [19] and 95.5% in [20].

For `C(=C(\C1=NCCN1)n1cnc2ccccc21)/c1ccc2ccccc2c1`, the growth in assay [1] was 65.4%; in assay [2], 62.6%; in assay [3], 73.2%; in [4], 79.4%; in assay [5], 86.5%; in assay [6] it was -2.7% (active). The growth was 14.7% in assay [7]; 86% in [8]; 74.6% in assay [9]; 77.1% in assay [10]; 68.7% in [11]; 25.4% in assay [12]. For the same molecule, the growth in assay [13] was 79.2%; in assay [14], 62.5%; in assay [15], -14.1% (active); in assay [16], 81.8%; in assay [17], 77.7%; in assay [18], 82%. The figures for the growth in assay [19] and in assay [20] were 82.3% and 61.7%, respectively.

Take `COC(=O)c1c(C(=O)OC)c2n(CC(=O)Nc3cccc4cccnc34)c3ccccc3n2c1C(=O)c1ccc(C)cc1`: the growth was 94.1% in [1]; 88% in assay [2]; 99% in assay [3]; 96% in assay [4]; 103% in [5]; 89.7% in assay [6]. Further, the growth in assay [7] was 80.5%; in assay [8], 91.2%; in assay [9], 101%; in assay [10] it was 114%; in [11] it was 105%; in assay [12] it was 91.2%. Further, the growth in [13] is 97.7%; in assay [14], 88.4%; in assay [15], 97.8%; in assay [16], 97.2%; in [17], 95.1%; in assay [18] it was 106%. The growth was 104% in [19] and 99.9% in [20].

For `COc1cc(/C=C2\SC(=O)NC2=O)ccc1OCC(=O)Nc1ccc(C(=O)/C=C/c2cc3ccccc3nc2Cl)cc1`, the growth was 68.6% in assay [1]; 96.2% in [2]; 99.2% in [3]; 107% in [4]; 96.3% in assay [5]; 82.5% in [6]. The growth in [7] was 72.5%; in assay [8], 102%; in assay [9] it was 101%; in [10], 116%; in [11] it was 96.9%; in assay [12] it was 49.4%. Besides, the growth is 89% in assay [13]; 88.6% in assay [14]; 77.1% in [15]; 85.8% in assay [16]; 87% in [17]; 83.2% in assay [18]. Further, the growth was 86.3% in assay [19] and 85.6% in assay [20].

Take `O=c1[nH]c(CCl)nc2c1cnn2-c1ccccc1`: the growth was 101% in assay [1]; 110% in [2]; 101% in [3]; 125% in assay [4]; 101% in assay [5]; 101% in assay [6]. The growth is 103% in assay [7]; 98.6% in [8]; 77.9% in [9]; 114% in [10]; 98.6% in assay [11]; 87.5% in assay [12]. In addition, the growth was 110% in [13]; 101% in assay [14]; 94.1% in assay [15]; 99.9% in assay [16]; 110% in assay [17]; 97.1% in assay [18]. Also, the results for the growth in assay [19] and in assay [20] were 96.2% and 95.7%, respectively.

(Values after PubChem BioAssay (NCI).)
